According to PubChem BioAssay (EPA / NIEHS):
The source made the active and inactive calls. Rule for the calls: active = hit-call score of the fitted dose curve at least 0.9, where 1 is the maximum; inactive = score below 0.9.

Experiments:
[1] = ATG_CRE_CIS: Attagene CIS-FACTORIAL HepG2 Assay for human cAMP Responsive Element (CRE) binding protein 3 (AID 2282926); conditions: HepG2 CRE cis-reporter, Attagene multiplexed mRNA; actives raise or lower the signal
Procedure, shortened: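 We dosed HepG2 cells bearing multiple cis-promoter reporter units for 24 h and measured reporter mRNA by RT-PCR with capillary electrophoresis detection. Bidirectional concentration-response fitting used DMSO as negative control.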

[2] = biological target: CCAAT/enhancer-binding protein beta (Homo sapiens) (UniProt P17676); test: ATG_C_EBP_CIS: Attagene CIS-FACTORIAL HepG2 Assay for human CCAAT/Enhancer Binding Protein (C/EBP) beta (AID 2282927); conditions: HepG2 Attagene cis-factorial transcription factor reporter; actives raise or lower the signal
Chain of CCAAT/enhancer-binding protein beta (Homo sapiens) (P17676 whole entry, looked up): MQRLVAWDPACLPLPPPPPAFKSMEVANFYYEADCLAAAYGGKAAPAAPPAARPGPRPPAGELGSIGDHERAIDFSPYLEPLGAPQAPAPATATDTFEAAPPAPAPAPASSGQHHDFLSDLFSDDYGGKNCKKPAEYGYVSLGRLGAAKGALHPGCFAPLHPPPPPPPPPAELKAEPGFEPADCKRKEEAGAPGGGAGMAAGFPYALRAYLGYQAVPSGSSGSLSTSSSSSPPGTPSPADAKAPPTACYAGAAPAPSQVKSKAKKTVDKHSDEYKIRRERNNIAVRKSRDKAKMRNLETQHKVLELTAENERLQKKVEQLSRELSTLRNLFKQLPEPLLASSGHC
Procedure, shortened: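 HepG2 transiently transfected with multiplexed reporter units under cis-regulatory promoters reporting endogenous C/EBPb activity. After 24 h exposure, reporter mRNA assayed by RT-PCR, fluorescent labelling, HpaI digestion and capillary electrophoresis; bidirectional fitting versus DMSO.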

[3] = ATG_CMV_CIS: Attagene CIS-FACTORIAL HepG2 Assay for human CMV (Internal Marker) (AID 2282928); conditions: HepG2 CMV promoter reporter, transcription factor profiling; actives raise or lower the signal;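 note: endpoint acts as a background internal control marker rather than a target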
Procedure, shortened: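 CMV internal-marker background readout in transiently transfected HepG2 cells bearing cis-regulated reporter units. Reporter mRNA is measured 24 h after dosing by RT-PCR and capillary electrophoresis, with bidirectional fitting against DMSO.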

[4] = ATG_DR4_LXR_CIS: Attagene CIS-FACTORIAL HepG2 Assay for human Liver X Receptor (LXR), DR4 submotif (AID 2282929); conditions: HepG2 Attagene DR4 cis-reporter, mRNA transcription; actives raise or lower the signal
Procedure, shortened: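 After transient transfection with multiplexed cis-promoter reporter units, HepG2 cells received test chemicals for 24 h. Reporter mRNA induction, detected by fluorescence after RT-PCR and capillary electrophoresis, was scored relative to DMSO.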

[5] = biological target: Aryl hydrocarbon receptor (Homo sapiens) (UniProt P35869); test: ATG_Ahr_CIS: Attagene CIS-FACTORIAL HepG2 Assay for human Aryl Hydrocarbon Receptor (Ahr) (AID 2282930); conditions: HepG2 AhR cis-factorial reporter transcription; actives raise or lower the signal
Chain of Aryl hydrocarbon receptor (Homo sapiens) (P35869 whole entry, looked up): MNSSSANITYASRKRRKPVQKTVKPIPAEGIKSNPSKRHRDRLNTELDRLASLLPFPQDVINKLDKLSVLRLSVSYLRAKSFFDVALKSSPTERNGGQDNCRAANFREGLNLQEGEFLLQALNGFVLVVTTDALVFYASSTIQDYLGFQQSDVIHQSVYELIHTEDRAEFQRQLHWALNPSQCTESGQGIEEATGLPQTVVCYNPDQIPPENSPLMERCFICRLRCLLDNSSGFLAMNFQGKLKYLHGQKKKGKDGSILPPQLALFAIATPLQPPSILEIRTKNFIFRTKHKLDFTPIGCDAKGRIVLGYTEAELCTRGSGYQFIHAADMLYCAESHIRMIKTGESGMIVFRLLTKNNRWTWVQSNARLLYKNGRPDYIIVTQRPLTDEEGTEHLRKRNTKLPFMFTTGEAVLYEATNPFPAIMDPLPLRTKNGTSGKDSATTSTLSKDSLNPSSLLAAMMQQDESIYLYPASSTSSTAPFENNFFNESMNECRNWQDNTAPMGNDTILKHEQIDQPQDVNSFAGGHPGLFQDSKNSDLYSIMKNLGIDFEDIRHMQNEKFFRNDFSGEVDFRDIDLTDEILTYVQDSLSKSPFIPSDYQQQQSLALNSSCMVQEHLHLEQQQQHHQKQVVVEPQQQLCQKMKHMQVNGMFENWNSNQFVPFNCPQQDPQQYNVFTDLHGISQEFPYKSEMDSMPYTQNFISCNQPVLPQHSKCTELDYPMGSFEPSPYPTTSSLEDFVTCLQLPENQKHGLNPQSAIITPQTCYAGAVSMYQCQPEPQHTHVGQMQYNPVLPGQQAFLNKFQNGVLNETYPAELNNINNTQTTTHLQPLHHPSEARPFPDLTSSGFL
Procedure, shortened: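 HepG2 cells transiently transfected with cis-element-driven multiplexed reporter units; endogenous AhR activity read as reporter mRNA 24 h after dosing, via RT-PCR, 6-FAM labelling, HpaI digestion and capillary electrophoresis. Bidirectional fit relative to DMSO.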

[6] = ATG_AP_1_CIS: Attagene CIS-FACTORIAL HepG2 Assay for human Activator Protein 1 (AP-1) (AID 2282931); conditions: HepG2 Attagene cis-factorial AP-1 reporter mRNA; actives raise or lower the signal
Procedure, shortened: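 After 24 h incubation with test chemical, RNA from transfected HepG2 cells was reverse-transcribed, amplified, fluorescently labelled and digested before capillary electrophoresis. Reporters were driven by cis-regulatory promoters; activity fitted bidirectionally versus DMSO.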

[7] = ATG_AP_2_CIS: Attagene CIS-FACTORIAL HepG2 Assay for human Activator Protein 2 (AP-2) (AID 2282932); conditions: HepG2 AP-2 cis-reporter, Attagene transcription factor profiling; actives raise or lower the signal
Procedure, shortened: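 HepG2 cells transiently transfected with cis-element reporter units and exposed for 24 h. Reporter mRNA measured by RT-PCR, FAM labelling, HpaI digestion and capillary electrophoresis. Changes in either direction fitted relative to DMSO.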

[8] = ATG_BRE_CIS: Attagene CIS-FACTORIAL HepG2 Assay for human Bone Morphogenetic Protein (BMP) Response Element (BRE) (AID 2282933); conditions: HepG2 BMP response element reporter, Attagene transcription factor profiling; actives raise or lower the signal
Procedure, shortened: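 HepG2 cells transiently transfected with CIS reporter units (endogenous TF activity, BMP response element), dosed 24 h. Reporter mRNA quantified by RT-PCR, fluorescent labelling and capillary electrophoresis; bidirectional fit vs DMSO baseline.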

[9] = biological target: Retinoic acid receptor alpha (Homo sapiens) (UniProt P10276); test: ATG_DR5_RAR_CIS: Attagene CIS-FACTORIAL HepG2 Assay for human Retinoic Acid Receptor Alpha (RARE), DR5 submotif (AID 2282934); conditions: HepG2 Attagene cis-factorial RARE DR5 reporter, mRNA; actives raise or lower the signal;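 for AC50: reporter responds to endogenous RAR alpha beta and gamma in HepG2 not RARA alone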
Chain of Retinoic acid receptor alpha (Homo sapiens) (P10276 whole entry, looked up): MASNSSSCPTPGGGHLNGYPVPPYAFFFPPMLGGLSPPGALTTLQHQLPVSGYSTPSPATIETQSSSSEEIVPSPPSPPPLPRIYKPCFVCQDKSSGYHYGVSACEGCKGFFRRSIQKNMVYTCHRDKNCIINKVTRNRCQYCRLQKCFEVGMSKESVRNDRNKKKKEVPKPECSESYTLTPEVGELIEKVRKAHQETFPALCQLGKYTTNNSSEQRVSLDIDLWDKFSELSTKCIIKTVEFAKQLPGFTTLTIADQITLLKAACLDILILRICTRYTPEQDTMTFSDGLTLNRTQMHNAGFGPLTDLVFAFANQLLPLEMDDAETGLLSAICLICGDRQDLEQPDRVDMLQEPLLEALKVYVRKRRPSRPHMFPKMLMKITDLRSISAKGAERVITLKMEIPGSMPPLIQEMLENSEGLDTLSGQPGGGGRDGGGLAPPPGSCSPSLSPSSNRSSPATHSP
Procedure, shortened: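 HepG2 cells transiently transfected with multiplexed reporter units; DR5 cis-element drives reporter through endogenous transcription factors. After 24 h dosing, reporter mRNA quantified by RT-PCR, fluorescent labeling, HpaI digestion and capillary electrophoresis; bidirectional fitting versus DMSO.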

[10] = biological target: Transcription factor E2F1 (Homo sapiens) (UniProt Q01094); test: ATG_E2F_CIS: Attagene CIS-FACTORIAL HepG2 Assay for human E2F Transcription Factor 1 (AID 2282935); conditions: HepG2 Attagene cis-reporter, E2F reporter RNA transcripts; actives raise or lower the signal
Chain of Transcription factor E2F1 (Homo sapiens) (Q01094 whole entry, looked up): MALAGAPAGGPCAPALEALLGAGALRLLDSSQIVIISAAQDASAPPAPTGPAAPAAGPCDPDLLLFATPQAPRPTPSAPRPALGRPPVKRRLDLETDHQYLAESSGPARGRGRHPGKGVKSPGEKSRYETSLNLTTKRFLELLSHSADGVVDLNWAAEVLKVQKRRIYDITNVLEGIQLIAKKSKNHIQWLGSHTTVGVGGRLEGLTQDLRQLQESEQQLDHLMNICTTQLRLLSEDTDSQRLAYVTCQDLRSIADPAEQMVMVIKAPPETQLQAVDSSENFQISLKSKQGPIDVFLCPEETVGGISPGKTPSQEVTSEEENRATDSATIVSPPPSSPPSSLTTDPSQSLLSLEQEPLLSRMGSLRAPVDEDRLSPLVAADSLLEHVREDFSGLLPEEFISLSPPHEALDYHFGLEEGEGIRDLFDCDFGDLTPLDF
Procedure, shortened: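 Endogenous E2F1 activity read through cis-promoter reporter units transfected into HepG2. After 24 h compound treatment, reporter mRNA measured by RT-PCR, HpaI digestion and capillary electrophoresis. Bidirectional fit versus DMSO.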

[11] = ATG_E_Box_CIS: Attagene CIS-FACTORIAL HepG2 Assay for human Enhancer Box (E-box) (AID 2282936); conditions: HepG2 E-box cis-reporter transcription, actives raise or lower the signal
Procedure, shortened: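 HepG2 cells transiently transfected with multiplexed cis-element reporter units, dosed 24 h; reporter mRNA quantified by RT-PCR, 6-FAM labelling, HpaI digestion and capillary electrophoresis. E-box (USF1) signal fitted bidirectionally vs DMSO.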

[12] = ATG_M_61_CIS: Attagene CIS-FACTORIAL HepG2 Assay for M61 Transcription Factor (Internal Marker) (AID 2282937); conditions: HepG2 Attagene CIS-FACTORIAL M61 internal marker reporter; actives raise or lower the signal
Procedure, shortened: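 Using transiently transfected HepG2 liver cells, reporter transcript levels were assessed 24 h post-dosing by RT-PCR and capillary electrophoresis. Changes in either direction were fitted relative to DMSO controls.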

[13] = ATG_EGR_CIS: Attagene CIS-FACTORIAL HepG2 Assay for human Early Growth Response 1 (EGR1) (AID 2282938); conditions: HepG2 Attagene CIS-FACTORIAL EGR reporter mRNA; actives raise or lower the signal
Procedure, shortened: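 Fluorescent capillary-electrophoresis signal of reporter cDNA fragments serves as read-out. HepG2 cells bear transiently transfected cis-promoter reporter units and are exposed 24 h; gain- or loss-of-signal is fitted against DMSO.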

[14] = ATG_M_19_CIS: Attagene CIS-FACTORIAL HepG2 Assay for M19 Transcription Factor (Internal Marker) (AID 2282939); conditions: HepG2 Attagene CIS-FACTORIAL M19 internal marker reporter; actives raise or lower the signal
Procedure, shortened: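 HepG2 cells transiently transfected with cis-regulated multiplexed reporter units, dosed 24 h. Reporter mRNA quantified by RT-PCR and capillary electrophoresis; internal background marker fitted bidirectionally versus DMSO.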

[15] = ATG_ERE_CIS: Attagene CIS-FACTORIAL HepG2 Assay for Estrogen Response Element (ERE) (AID 2282940); conditions: HepG2 ERE cis-reporter, Attagene RNA transcript; actives raise or lower the signal
Procedure, shortened: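 HepG2 cells transiently transfected with multiplexed cis-element reporter units, measuring endogenous transcription factor activity; ERE reporter mRNA quantified after 24 h exposure by RT-PCR, fluorescent labelling, HpaI digestion and capillary electrophoresis. Bidirectional change versus DMSO.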

[16] = ATG_Ets_CIS: Attagene CIS-FACTORIAL HepG2 Assay for human Erythroblast Transformation Specific (ETS) (AID 2282941); conditions: HepG2 ETS cis-reporter transcription, actives raise or lower the signal
Procedure, shortened: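 HepG2 cells transfected with multiple cis-regulated reporter units measuring endogenous ETS-driven transcription, 24 h after dosing. Reporter mRNA quantified by RT-PCR with capillary electrophoresis; bidirectional fit relative to DMSO.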

[17] = biological target: Hepatocyte nuclear factor 3-beta (Homo sapiens) (UniProt Q9Y261); test: ATG_FoxA2_CIS: Attagene CIS-FACTORIAL HepG2 Assay for human Forkhead box A2 (FOXA2) (AID 2282942); conditions: HepG2 cis-reporter transcription factor activity, 24 h; actives raise or lower the signal
Chain of Hepatocyte nuclear factor 3-beta (Homo sapiens) (Q9Y261 whole entry, looked up, the tested form may be a part): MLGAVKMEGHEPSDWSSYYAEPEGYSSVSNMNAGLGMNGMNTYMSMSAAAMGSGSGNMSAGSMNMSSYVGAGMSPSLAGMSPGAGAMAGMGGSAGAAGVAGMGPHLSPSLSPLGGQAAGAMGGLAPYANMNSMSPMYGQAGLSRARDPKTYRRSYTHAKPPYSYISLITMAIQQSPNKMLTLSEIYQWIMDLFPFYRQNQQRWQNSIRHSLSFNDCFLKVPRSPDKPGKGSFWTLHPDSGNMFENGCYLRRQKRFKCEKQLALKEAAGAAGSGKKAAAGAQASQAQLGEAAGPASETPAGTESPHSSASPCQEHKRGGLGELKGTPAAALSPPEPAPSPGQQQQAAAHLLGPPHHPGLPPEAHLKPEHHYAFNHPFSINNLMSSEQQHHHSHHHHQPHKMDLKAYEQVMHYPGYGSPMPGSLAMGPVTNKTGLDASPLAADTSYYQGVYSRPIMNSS
Procedure, shortened: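 Fluorescence signal of reporter cDNA fragments, separated by capillary electrophoresis, reflects endogenous transcription factor activity in transfected HepG2 after 24 h. Both increases and decreases fitted against DMSO.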

[18] = ATG_FoxO_CIS: Attagene CIS-FACTORIAL HepG2 Assay for human Forkhead box O (FoxO) (AID 2282943); conditions: HepG2 Attagene cis-reporter, FoxO element, mRNA; actives raise or lower the signal
Procedure, shortened: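 HepG2 cells transiently transfected with cis-element-driven reporter units report endogenous FoxO activity. After 24 h chemical exposure, reporter mRNA quantified by RT-PCR, fluorescent labeling, HpaI digestion and capillary electrophoresis; bidirectional fit versus DMSO.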

[19] = ATG_GATA_CIS: Attagene CIS-FACTORIAL HepG2 Assay for human GATA Binding Protein (AID 2282944); conditions: HepG2 GATA cis-element reporter, Attagene multiplex mRNA; actives raise or lower the signal
Procedure, shortened: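 HepG2 cells transiently transfected with multiplexed cis-element reporter units measure endogenous GATA activity; after 24 h compound exposure, reporter mRNA quantified by RT-PCR and capillary electrophoresis. Changes fitted in both directions vs DMSO.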

[20] = ATG_GLI_CIS: Attagene CIS-FACTORIAL HepG2 Assay for human Zinc Finger Protein GLI1 (AID 2282945); conditions: HepG2, Attagene cis-factorial reporter mRNA, GLI element; actives raise or lower the signal
Procedure, shortened: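 Transiently transfected HepG2 cells report endogenous transcription factor activity via cis-element-driven reporter units. After 24 h compound exposure, reporter mRNA was measured by RT-PCR with capillary electrophoresis; bidirectional fitting against DMSO baseline.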

Measured: AC50

CCCCC1(COC(=O)CCC(=O)O)C(=O)N(c2ccccc2)N(c2ccccc2)C1=O
inactive: all assays above

O=C(O)c1cccnc1C(=O)O
not listed: [17]
inactive: all other assays above

NC1CCCCC1N (stereo not drawn)
not listed: [15]
inactive: all other assays above

CC1CCC(C(C)C)C(O)C1 (stereo not drawn)
not listed: [15]
inactive: all other assays above

CCC(C)S (stereo not drawn)
not listed: [15]
inactive: all other assays above

CCCN(CCC)S(=O)(=O)c1ccc(C(=O)O)cc1
not listed: [15]
inactive: all other assays above

COC(C)(C)CCO
not listed: [15]
inactive: all other assays above

C[Si](C)(C)O[Si](C)(C)C
not listed: [15]
inactive: all other assays above

O=C1c2ccccc2C(=O)c2c(O)ccc(O)c21
active: [3] 3.02 µM | [5] 0.296 µM | [11] 3.7 µM
not listed: [15]
inactive: all other assays above

CCC(=O)O[C@@H]1C[C@H]2CC[C@]1(C)C2(C)C
not listed: [15]
inactive: all other assays above

CS(=O)(=O)OCCCCOS(C)(=O)=O
active: [5] 63.6 µM
inactive: all other assays above

Clc1cc(Cl)c(-c2c(Cl)c(Cl)cc(Cl)c2Cl)cc1Cl
active: [3] 30.4 µM | [4] 21.8 µM | [6] 35 µM
not listed: [15]
inactive: all other assays above

O=C(O)c1ccc(O)cc1
not listed: [15]
inactive: all other assays above

CC(=O)c1c(C)c([N+](=O)[O-])c(C(C)(C)C)c([N+](=O)[O-])c1C
active: [9] 1.6 µM
not listed: [15]
inactive: all other assays above
